Results from ChEMBL document CHEMBL1961873, “Compounds: GSK PKIS; Assays: Nanosyn kinase panel” (2012).

Columns and labels:
[1] = target: 5'-AMP-activated protein kinase catalytic subunit alpha-2 (Homo sapiens) (UniProt P54646); details: at 1 µM
[2] = target: T1, NUAK family SNF1-like kinase 1 (Homo sapiens) (UniProt O60285); details: at 0.1 µM
T1 sequence (whole entry): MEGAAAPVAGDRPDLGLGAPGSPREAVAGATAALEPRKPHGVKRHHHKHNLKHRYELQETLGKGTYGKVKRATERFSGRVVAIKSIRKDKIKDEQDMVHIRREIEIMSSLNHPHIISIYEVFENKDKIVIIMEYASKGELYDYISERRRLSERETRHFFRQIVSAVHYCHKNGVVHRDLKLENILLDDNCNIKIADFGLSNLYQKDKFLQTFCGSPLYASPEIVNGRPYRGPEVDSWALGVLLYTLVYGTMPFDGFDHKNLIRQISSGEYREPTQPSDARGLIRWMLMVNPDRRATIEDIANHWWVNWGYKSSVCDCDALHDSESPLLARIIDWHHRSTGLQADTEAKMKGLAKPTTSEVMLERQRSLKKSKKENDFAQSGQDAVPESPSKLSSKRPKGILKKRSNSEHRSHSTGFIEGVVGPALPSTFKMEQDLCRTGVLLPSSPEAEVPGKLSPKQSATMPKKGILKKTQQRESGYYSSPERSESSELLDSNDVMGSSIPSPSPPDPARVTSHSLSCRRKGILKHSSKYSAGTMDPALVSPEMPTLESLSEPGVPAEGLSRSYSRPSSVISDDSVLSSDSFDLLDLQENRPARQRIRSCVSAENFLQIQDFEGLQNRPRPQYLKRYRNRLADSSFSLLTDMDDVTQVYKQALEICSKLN

[3] = target: T1, NUAK family SNF1-like kinase 1 (Homo sapiens); details: at 1 µM
[4] = target: T2, Serine/threonine-protein kinase BRSK1 (Homo sapiens) (UniProt Q8TDC3); details: at 0.1 µM
T2 sequence (whole entry): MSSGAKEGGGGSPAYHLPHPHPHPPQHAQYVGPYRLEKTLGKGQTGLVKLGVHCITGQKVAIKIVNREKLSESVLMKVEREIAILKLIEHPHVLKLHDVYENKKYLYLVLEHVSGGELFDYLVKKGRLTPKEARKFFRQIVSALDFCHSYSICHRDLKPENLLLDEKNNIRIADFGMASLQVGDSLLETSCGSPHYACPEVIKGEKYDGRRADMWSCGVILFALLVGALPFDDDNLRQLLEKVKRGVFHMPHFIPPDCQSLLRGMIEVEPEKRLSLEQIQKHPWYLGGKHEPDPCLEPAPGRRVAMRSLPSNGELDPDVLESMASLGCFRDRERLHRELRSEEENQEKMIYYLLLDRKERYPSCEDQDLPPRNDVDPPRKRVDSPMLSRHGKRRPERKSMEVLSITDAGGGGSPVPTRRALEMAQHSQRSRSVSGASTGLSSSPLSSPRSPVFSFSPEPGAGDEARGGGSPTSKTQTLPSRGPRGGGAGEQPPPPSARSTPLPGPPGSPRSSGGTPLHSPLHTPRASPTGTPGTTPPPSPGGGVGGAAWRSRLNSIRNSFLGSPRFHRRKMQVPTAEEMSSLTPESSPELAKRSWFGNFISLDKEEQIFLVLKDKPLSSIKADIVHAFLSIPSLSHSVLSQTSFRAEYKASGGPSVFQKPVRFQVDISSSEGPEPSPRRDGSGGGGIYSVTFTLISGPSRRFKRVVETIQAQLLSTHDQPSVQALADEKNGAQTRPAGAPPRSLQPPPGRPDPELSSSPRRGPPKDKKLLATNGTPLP

[5] = target: T2, Serine/threonine-protein kinase BRSK1 (Homo sapiens); details: at 1 µM
[6] = target: T3, Serine/threonine-protein kinase BRSK2 (Homo sapiens) (UniProt Q8IWQ3); details: at 0.1 µM
T3 sequence (whole entry): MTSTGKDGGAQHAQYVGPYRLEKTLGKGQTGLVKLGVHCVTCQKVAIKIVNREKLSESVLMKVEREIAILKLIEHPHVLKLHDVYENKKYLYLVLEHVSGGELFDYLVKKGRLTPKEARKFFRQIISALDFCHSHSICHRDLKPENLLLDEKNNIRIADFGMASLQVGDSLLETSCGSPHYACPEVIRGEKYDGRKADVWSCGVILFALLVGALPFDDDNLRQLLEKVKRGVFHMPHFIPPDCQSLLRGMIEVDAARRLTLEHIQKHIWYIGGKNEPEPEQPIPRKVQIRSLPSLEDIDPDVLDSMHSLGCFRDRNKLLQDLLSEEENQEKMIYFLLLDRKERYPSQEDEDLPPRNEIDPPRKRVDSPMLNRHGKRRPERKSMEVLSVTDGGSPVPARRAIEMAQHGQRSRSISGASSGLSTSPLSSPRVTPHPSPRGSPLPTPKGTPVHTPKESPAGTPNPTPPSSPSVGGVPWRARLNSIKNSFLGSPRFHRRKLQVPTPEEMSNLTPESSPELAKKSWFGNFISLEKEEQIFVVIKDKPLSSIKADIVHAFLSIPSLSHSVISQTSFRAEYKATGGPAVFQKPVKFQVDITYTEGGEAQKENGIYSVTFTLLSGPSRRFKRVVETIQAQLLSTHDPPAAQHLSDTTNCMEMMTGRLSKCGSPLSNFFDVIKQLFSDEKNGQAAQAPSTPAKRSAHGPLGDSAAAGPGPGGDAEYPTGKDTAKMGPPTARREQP

[7] = target: T3, Serine/threonine-protein kinase BRSK2 (Homo sapiens); details: at 1 µM
[8] = target: Calcium/calmodulin-dependent protein kinase type 1D (Homo sapiens) (UniProt Q8IU85); details: at 0.1 µM
Chain of Calcium/calmodulin-dependent protein kinase type 1D (Homo sapiens) (Q8IU85 whole entry, looked up): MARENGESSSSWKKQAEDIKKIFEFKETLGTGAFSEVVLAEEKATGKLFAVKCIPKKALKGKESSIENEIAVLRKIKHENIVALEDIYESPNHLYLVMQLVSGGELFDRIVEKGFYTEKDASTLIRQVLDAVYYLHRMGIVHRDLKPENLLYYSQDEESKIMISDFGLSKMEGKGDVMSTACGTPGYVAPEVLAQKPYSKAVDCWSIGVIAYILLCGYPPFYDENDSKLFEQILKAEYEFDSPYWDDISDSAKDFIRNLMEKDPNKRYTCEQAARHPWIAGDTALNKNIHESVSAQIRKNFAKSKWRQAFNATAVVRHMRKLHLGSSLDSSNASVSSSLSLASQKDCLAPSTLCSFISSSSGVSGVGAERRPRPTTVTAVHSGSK

[9] = target: Calcium/calmodulin-dependent protein kinase type 1D (Homo sapiens) (UniProt Q8IU85); details: at 1 µM
[10] = target: Calcium/calmodulin-dependent protein kinase type II subunit alpha (Homo sapiens) (UniProt Q9UQM7); details: at 0.1 µM
Chain of Calcium/calmodulin-dependent protein kinase type II subunit alpha (Homo sapiens) (Q9UQM7 whole entry): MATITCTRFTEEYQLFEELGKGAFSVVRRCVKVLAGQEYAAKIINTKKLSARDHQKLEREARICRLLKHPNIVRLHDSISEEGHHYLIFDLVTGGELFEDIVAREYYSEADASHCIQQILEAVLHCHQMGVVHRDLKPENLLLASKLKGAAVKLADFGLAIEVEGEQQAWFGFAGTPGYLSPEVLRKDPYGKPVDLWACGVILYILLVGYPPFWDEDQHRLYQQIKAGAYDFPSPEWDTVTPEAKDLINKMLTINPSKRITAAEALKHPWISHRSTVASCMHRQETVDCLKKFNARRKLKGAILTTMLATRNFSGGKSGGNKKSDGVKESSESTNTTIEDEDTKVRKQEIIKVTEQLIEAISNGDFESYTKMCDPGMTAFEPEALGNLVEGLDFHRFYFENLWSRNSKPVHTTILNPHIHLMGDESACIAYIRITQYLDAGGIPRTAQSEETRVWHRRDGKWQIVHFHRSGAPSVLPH

[11] = target: Calcium/calmodulin-dependent protein kinase type II subunit alpha (Homo sapiens) (UniProt Q9UQM7); details: at 1 µM
[12] = target: Calcium/calmodulin-dependent protein kinase type II subunit delta (Homo sapiens) (UniProt Q13557); details: at 0.1 µM
Chain of Calcium/calmodulin-dependent protein kinase type II subunit delta (Homo sapiens) (Q13557 whole entry): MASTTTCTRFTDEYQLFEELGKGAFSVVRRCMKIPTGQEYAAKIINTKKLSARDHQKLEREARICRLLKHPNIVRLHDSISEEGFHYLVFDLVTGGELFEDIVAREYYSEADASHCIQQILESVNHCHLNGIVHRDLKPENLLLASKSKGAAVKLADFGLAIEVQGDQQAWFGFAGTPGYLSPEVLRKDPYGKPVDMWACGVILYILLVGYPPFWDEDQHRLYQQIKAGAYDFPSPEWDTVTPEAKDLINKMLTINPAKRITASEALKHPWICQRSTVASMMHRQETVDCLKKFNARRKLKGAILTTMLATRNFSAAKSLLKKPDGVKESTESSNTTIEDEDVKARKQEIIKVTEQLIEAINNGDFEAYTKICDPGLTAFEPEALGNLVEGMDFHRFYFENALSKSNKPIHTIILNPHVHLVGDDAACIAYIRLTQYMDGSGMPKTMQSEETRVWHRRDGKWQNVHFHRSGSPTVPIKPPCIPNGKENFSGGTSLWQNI

[13] = target: Calcium/calmodulin-dependent protein kinase type II subunit delta (Homo sapiens) (UniProt Q13557); details: at 1 µM
[14] = target: T4, Calcium/calmodulin-dependent protein kinase type IV (Homo sapiens) (UniProt Q16566); details: at 0.1 µM
T4 sequence (whole entry): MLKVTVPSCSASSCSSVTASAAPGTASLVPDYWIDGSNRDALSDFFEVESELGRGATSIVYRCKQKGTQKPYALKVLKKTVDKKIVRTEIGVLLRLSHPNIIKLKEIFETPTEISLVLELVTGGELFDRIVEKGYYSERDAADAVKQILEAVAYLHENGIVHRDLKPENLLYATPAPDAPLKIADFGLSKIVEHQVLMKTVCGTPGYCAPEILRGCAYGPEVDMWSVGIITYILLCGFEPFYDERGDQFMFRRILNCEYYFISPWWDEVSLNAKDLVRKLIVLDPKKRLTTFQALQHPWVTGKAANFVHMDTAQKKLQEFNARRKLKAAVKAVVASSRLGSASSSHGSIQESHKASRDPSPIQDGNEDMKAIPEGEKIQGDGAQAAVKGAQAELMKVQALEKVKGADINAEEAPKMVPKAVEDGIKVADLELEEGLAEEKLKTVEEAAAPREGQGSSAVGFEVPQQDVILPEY

[15] = target: T4, Calcium/calmodulin-dependent protein kinase type IV (Homo sapiens); details: at 1 µM
[16] = target: T5, Serine/threonine-protein kinase Chk1 (Homo sapiens) (UniProt O14757); details: at 0.1 µM
T5 sequence (whole entry): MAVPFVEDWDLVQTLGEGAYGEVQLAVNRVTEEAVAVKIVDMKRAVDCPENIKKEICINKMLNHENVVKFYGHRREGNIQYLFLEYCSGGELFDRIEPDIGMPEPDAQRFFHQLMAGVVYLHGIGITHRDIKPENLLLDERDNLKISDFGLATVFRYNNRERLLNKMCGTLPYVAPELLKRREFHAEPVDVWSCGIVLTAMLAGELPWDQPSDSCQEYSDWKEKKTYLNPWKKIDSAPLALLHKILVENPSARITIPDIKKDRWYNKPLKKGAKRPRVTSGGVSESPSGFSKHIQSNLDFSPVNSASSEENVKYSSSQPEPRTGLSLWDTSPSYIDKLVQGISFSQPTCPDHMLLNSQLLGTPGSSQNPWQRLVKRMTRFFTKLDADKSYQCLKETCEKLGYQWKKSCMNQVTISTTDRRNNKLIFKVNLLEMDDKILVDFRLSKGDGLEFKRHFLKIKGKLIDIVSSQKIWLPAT

[17] = target: T5, Serine/threonine-protein kinase Chk1 (Homo sapiens); details: at 1 µM
[18] = target: Serine/threonine-protein kinase Chk2 (Homo sapiens) (UniProt O96017); details: at 0.1 µM
Chain of Serine/threonine-protein kinase Chk2 (Homo sapiens) (O96017 whole entry): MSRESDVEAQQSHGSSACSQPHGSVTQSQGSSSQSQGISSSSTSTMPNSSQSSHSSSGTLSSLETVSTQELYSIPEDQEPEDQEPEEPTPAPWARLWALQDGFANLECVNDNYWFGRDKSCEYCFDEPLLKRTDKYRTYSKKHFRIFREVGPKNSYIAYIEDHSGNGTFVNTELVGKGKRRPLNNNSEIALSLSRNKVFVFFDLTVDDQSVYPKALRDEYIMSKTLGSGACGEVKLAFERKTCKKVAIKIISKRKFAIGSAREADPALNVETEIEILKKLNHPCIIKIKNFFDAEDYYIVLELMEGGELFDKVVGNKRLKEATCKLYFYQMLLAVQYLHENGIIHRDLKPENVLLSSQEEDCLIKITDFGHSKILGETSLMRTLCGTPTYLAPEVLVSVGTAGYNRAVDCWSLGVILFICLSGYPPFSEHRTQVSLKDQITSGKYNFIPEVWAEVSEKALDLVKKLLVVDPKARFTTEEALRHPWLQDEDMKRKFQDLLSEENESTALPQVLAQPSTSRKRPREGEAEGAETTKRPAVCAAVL

[19] = target: Serine/threonine-protein kinase Chk2 (Homo sapiens) (UniProt O96017); details: at 1 µM
[20] = target: Death-associated protein kinase 1 (Homo sapiens) (UniProt P53355); details: at 0.1 µM;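 also: reported figure is the mean inhibition of DAPK1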
Chain of Death-associated protein kinase 1 (Homo sapiens) (P53355 whole entry, looked up): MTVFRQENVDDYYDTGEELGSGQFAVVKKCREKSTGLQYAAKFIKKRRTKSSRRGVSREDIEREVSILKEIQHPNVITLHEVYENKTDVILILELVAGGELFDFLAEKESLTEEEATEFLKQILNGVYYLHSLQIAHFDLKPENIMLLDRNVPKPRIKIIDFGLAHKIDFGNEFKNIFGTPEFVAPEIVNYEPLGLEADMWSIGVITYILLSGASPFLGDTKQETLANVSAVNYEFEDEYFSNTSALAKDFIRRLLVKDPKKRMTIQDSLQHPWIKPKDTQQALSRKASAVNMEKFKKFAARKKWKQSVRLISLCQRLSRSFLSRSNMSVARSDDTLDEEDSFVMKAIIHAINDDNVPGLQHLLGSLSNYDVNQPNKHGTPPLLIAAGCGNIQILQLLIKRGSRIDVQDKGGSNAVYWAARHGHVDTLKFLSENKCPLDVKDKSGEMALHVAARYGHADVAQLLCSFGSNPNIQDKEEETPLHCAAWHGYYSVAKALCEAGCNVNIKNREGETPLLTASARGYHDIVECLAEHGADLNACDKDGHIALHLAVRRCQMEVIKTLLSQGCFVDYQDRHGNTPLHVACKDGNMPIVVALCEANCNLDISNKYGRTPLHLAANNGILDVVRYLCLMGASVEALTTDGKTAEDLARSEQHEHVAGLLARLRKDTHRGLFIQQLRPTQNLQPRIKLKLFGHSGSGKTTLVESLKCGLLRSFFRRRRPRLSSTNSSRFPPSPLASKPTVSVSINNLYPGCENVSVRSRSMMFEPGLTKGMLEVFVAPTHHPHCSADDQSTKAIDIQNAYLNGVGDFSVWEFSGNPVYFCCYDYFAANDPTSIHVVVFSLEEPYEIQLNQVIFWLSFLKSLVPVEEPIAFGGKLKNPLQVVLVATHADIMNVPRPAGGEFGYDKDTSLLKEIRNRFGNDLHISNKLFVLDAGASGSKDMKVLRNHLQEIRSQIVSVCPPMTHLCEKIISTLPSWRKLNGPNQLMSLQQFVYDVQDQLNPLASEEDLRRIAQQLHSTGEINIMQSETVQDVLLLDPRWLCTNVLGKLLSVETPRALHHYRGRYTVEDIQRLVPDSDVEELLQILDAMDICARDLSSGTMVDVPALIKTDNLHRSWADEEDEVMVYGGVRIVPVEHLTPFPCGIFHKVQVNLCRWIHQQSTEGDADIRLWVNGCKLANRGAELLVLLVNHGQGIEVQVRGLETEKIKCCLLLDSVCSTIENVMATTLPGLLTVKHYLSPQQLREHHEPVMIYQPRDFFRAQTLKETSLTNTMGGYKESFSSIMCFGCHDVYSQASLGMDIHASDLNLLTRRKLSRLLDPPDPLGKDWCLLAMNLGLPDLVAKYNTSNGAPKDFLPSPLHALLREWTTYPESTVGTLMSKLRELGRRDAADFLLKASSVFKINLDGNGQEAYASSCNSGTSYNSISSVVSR

Chain of 5'-AMP-activated protein kinase catalytic subunit alpha-2 (Homo sapiens) (P54646 whole entry, looked up): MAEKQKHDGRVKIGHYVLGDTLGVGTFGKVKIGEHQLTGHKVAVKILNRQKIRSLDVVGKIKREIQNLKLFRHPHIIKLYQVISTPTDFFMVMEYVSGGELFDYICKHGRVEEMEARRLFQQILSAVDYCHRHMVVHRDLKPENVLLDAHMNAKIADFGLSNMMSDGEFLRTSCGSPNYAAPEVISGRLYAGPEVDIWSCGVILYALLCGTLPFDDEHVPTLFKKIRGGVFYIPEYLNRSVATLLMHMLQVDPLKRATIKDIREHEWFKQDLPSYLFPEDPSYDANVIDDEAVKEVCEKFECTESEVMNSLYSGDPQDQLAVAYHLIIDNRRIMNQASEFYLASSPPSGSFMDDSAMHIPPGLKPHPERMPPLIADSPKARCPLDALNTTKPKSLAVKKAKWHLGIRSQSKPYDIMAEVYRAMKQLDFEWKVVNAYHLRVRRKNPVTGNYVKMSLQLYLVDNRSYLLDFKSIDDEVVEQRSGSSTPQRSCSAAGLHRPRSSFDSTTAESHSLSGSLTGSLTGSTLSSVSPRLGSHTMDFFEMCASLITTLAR

| Structure (SMILES) | inhibition [1] | inhibition [2] | inhibition [3] | inhibition [4] | inhibition [5] | inhibition [6] | inhibition [7] | inhibition [8] | inhibition [9] | inhibition [10] | inhibition [11] | inhibition [12] | inhibition [13] | inhibition [14] | inhibition [15] | inhibition [16] | inhibition [17] | inhibition [18] | inhibition [19] | inhibition [20] |
| --- | --- | --- | --- | --- | --- | --- | --- | --- | --- | --- | --- | --- | --- | --- | --- | --- | --- | --- | --- | --- |
| O=C(O[C@H]1CN[C@H](C#Cc2cc3ncnc(Nc4ccc5c(ccn5Cc5cc(F)ccc5F)c4)c3s2)C1)N1CCOCC1 | 3.87% | 1.19% | 1.94% | 1.2% | 0.38% | 1.23% | 0.73% | 0.69% | 2.19% | 2.78% | 3.57% | 4.06% | 3.62% | 0.33% | 1.34% | -1.01% | -1.69% | -0.02% | 6.4% | -3.56% |
| N#Cc1cccc(Nc2ncc(-c3ccccc3)o2)c1 | 1.61% | 0.75% | 7.37% | -1.88% | 1.82% | 0.65% | 5% | -1.6% | -1.52% | 1.87% | 1.79% | 0.08% | 2.56% | -2.03% | -2.55% | 0.93% | 2.48% | 1.04% | 2.58% | 2.18% |
| CS(=O)(=O)Nc1ccc(-c2cc(-c3ccccc3)cc(C(N)=O)c2N)cc1 | 1.49% | -2.25% | 1.62% | -0.36% | -0.05% | 0.92% | 2.21% | -0.99% | -0.47% | -1.51% | -1.32% | 0.44% | 1.39% | -3.34% | -0.72% | 3.76% | 0.63% | 1.07% | 1.94% | 2.28% |
| CCS(=O)(=O)c1ccc(OC)c(Nc2ncc(-c3cccc(C(C)=O)c3)o2)c1 | 3.65% | 2.25% | 4.46% | -0.38% | 3.68% | 1.58% | 4.09% | 0.3% | -0.69% | 2.75% | 1.16% | 1.73% | 3.23% | -3% | -5.43% | -0.75% | -1.38% | 1.62% | 3.67% | 2.47% |
